This is an account of results in ChEMBL document CHEMBL4513216, “Probing the Open Global Health Chemical Diversity Library for Multistage-Active Starting Points for Next-Generation Antimalarials” (ACS Infect Dis, 2020).

The whole screen tested about 69,000 compounds, of which about 8,600 (12%) showed an effect of 50% or more. This excerpt belongs to a sample that is enriched for strong results.

In the test the test system is Plasmodium berghei. Put plainly: Screen against P. berghei liver stage (PbLuc), transformed with Luciferase, at 10uM. Format: functional, HepG2. Conditions: tested at 10 uM.
Consider `O=C(NCC1CC1)C1CCC2(CCN(C(=O)c3ccncc3)CC2)O1` (stereo unspecified), for which the INHIBITION amounted to -6.05%.
Regarding `Cc1cccc(NC(=O)c2sc(C)nc2C)n1`, the INHIBITION is reported as -9.57%.
As to `CN(CC1CCN(c2ccccc2)C1)c1ccc(Cn2ccnc2)cn1` (stereo unspecified), the INHIBITION amounted to 74.9%.
As to `Cc1cc(C)n(-c2cncc(N3CCN(C(=O)C(C)C)CC3)n2)n1`, the INHIBITION turned out to be 14%.
Take `COc1ccc(-c2cn3c(n2)CO[C@@H](CNCc2nccn2C)C3)cc1`: the INHIBITION is 16.2%.
Regarding `Nc1ccncc1-n1cc(CCO)cn1`, the INHIBITION is 33.3%.
`CCc1nc2c(s1)C(N(C)C(=O)c1csnn1)CCC2` (stereo unspecified): the INHIBITION is reported as 68%.
On to `CCOc1ncccc1NC(=O)NC1CCN(C(C)=O)CC1`, for which the INHIBITION was 5.7%.
For the compound `COc1cc(C2CC(=O)NCc3nc4sccn4c32)cc(OC)c1O` (stereo unspecified), the INHIBITION was 39.3%.
As for `CS(=O)(=O)N[C@H]1CN(C(=O)c2cscn2)[C@@H]2CCCO[C@H]12`, the INHIBITION is recorded as 60.2%.
Regarding `Cc1cc(N2CCOC(c3ccc(N(C)C)cn3)C2)nc(N)n1` (stereo unspecified), the INHIBITION is recorded as -0.6%.
In the case of `CCc1cc(N2CCC(NCCc3ccccc3F)CC2)nc(C)n1`, the INHIBITION is 11%.
With `CCN1C[C@H]2CCN(C(=O)c3cc[nH]n3)CC[C@H]2S1(=O)=O`, the INHIBITION was found to be 63.5%.
The same measure for `Cc1ccc(OCC(O)CN(C)CC(=O)NC(C)C)c(C)c1` (stereo unspecified): 33%.
For the compound `CC(=O)N[C@@H]1CN(Cc2ccco2)C[C@H]1c1ccc(C)o1`, the INHIBITION was 32.8%.
On to `COc1cc(C)sc1C(=O)N1CC(c2cccnc2)C1`, for which the INHIBITION is on record as 56.8%.
For `CSCC[C@H](NC(C)=O)c1nc(CC(C)C)n[nH]1`, the INHIBITION is -24.7%.
Take `CCC1CN(C)c2ccccc2CN1C(=O)CCn1cncn1` (stereo unspecified): the INHIBITION was determined as 44%.
The same measure for `O=C(c1ccncc1)N1CCC(Oc2cccc(C(F)(F)F)c2)CC1`: 10.5%; for `O=C(N1CCCC1)N1Cc2nccn2CC(CN2CCCC2)C1` (stereo unspecified): 42.6%.
With `O=C1NC[C@H]2CN(Cc3ccccn3)CCN12`, the INHIBITION came out at -17.2%.
Then `Cc1ccccc1C(CNc1ncnc2c1CCNCC2)N(C)C` (stereo unspecified), with -59.8%; and `Cc1ccc2c(n1)N(CCN(C)C)CCN(C(=O)N1CCOCC1)C2`, with 18.3%.
With `CCc1noc(C(C)N(C)CC(=O)Nc2ccc(C)cc2)n1` (stereo unspecified), the INHIBITION was 27.6%.
As to `Cc1ccc(C(CNC(=O)NCc2ccccn2)N2CCOCC2)o1` (stereo unspecified), the INHIBITION was determined as 11.783%.
As to `CC(C)n1ccnc1CN1CCCN(C(=O)c2ncccc2O)CC1`, the INHIBITION came out at 32.45%.
The same measure for `CCn1ccc(NS(=O)(=O)c2cccc(CSC)c2)n1`: -3.83%; for `COCCN1CCCC2(CCN(c3ncc(Cl)cc3Cl)C2)C1=O` (stereo unspecified): -5.8%.
The same measure for `Cc1nc(N2CCCC(OCc3ccccn3)C2)c2c(C)noc2n1` (stereo unspecified): -4.21%; for `Cc1[nH]c(=O)[nH]c(=O)c1CN1CCCC(CCc2ccccc2F)C1` (stereo unspecified): 19.7%; for `CCCN1CCC(N2CCC(Cn3cc(C4CC4)nn3)CC2)CC1`: 52.2%.
The same measure for `COc1ccccc1N1CCN(C(=O)CCn2ccc(C)n2)CC1(C)C`: 8.48%; for `CCN(C)C(=O)c1cccc(S(=O)(=O)NCCc2csc(N)n2)c1`: 48%; for `CC1(C)CNC(=O)CN(C(=O)COc2ccccc2)C1`: 55.5%.
On to `OCCC1CCN(c2ccnc3ccsc23)C1` (stereo unspecified), for which the INHIBITION worked out at 5.11%.
On to `CC(C)c1nc(CN2CCN(Cc3ccccn3)CC2)cs1`, for which the INHIBITION is listed as -53.5%.
On to `O=C(NCc1ccco1)[C@H]1CC[C@@H]2[C@@H](CCN2Cc2nccs2)O1`, for which the INHIBITION is recorded as -30.1%.
Regarding `Cc1cc(C2CCC2)nc(N2CCC3(CCCNC3=O)C2)n1` (stereo unspecified), the INHIBITION was determined as 42.5%.
Take `CN1CCC(N(C)C(=O)Nc2ccc(Cl)cc2)CC1`: the INHIBITION is recorded as -5.64%.
Take `COCc1ncc(CN(CCN(C)C)Cc2ccc(C)s2)cn1`: the INHIBITION is on record as 38.7%.
Then `COCCc1noc(CN2CCOC(Cn3cc(C)cn3)C2)n1` (stereo unspecified), with -90.9%.
For `CCOc1nnc(CN2CCN(CCOC)C(CC)C2)s1` (stereo unspecified), the INHIBITION is on record as 28.6%.
In the case of `CN1CCCC1c1cc2cccnc2n1Cc1ccc(F)cc1` (stereo unspecified), the INHIBITION was determined as 30.85%.
For `O=C(CCOc1ccc(Cl)cc1)NCCCn1cccn1`, the INHIBITION was 48.8%.
Take `COCC1CC2(CCN(c3cc(OC)ncn3)CC2)CN1C(C)C` (stereo unspecified): the INHIBITION was found to be 58.4%.
Then `Cc1noc([C@@H]2C[C@H]3OCC[C@H]3N(S(=O)(=O)c3cccnc3)C2)n1`, with 30.1%; and `CN(CC(C)(C)C)S(=O)(=O)c1ccc(C(F)(F)F)nc1`, with 33.7%.
Consider `Cc1cc(S(=O)(=O)N(C)CC(N)=O)ccc1Br`, for which the INHIBITION stood at 34.6%.
Consider `O=C(C1CC1)N1CCC(c2nc(O)c3c(n2)CN(C2CCCC2)CC3)C1` (stereo unspecified), for which the INHIBITION came to 5.11%.
With `CCN1CCN(C2CCN(Cc3nc(CCOC)no3)CC2)C1=O`, the INHIBITION is listed as 19.4%.
Consider `Cn1ccnc1CN1CCC2(COCCN(Cc3ccsc3)C2)C1` (stereo unspecified), for which the INHIBITION worked out at 25.1%.
The same measure for `CCn1nc2c(cc1=O)CN(c1ncnc3sccc13)CC2`: 79.9%.
On to `Cc1ccccc1OCC(O)CN1CCC(c2ccn[nH]2)CC1` (stereo unspecified), for which the INHIBITION worked out at -17.6%.
For the compound `CN(Cc1nnc2n1CCC2)C(=O)CCc1ccc2c(c1)OCO2`, the INHIBITION was -21.8%.
On to `CC(=O)N[C@@H]1CN(Cc2ccccc2C#N)C[C@H]1c1ccc(C)cc1`, for which the INHIBITION stood at 41.3%.
Take `CN(Cc1ccco1)Cc1cncc2c1CCN(Cc1ccoc1)C2`: the INHIBITION is listed as 38.5%.
